In the supplement of paper PMC7858590:
± gives the standard deviation of the averaged measurements. In all, about 3,800 compounds were measured (“cell shape (eccentricity) Z-score vs DMSO control”: median about 1.1, lowest 2% from about -4.7 on). Shown is part of a subset that was picked to be rich in the lowest values.

Each compound was assayed on human monocyte-derived macrophages (M0) (assay: cell shape (eccentricity) Z-score vs DMSO control; higher = more elongated, M2-like morphology). Details: 20 µM; 24 h; macrophage state: M0 (M-CSF).
Procedure: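 Primary human monocyte-derived macrophages (M-CSF differentiated, pooled from 4 donors, 5000 cells/well in 384-well plates) were treated with each compound at 20 uM for 24 h, then fixed and stained with phalloidin/DAPI and imaged on an Opera Phenix (6 fields, about 1000 cells/well). Cell eccentricity was measured with CellProfiler, and a Z-score (t-test) was computed against 4 DMSO control wells in the same row. Negative values mean round (M1-like) cells and positive values mean elongated (M2-like) cells; the paper's hit cutoffs are Z <= -4 (M1) and Z >= 6 (M2). Scale: negative = round, M1-like.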

Point of comparison: C[C@@H]1O[C@@H](O[C@H]2[C@H](OC(=O)[C@]34CCC(C)(C)C[C@H]3C3=CCC5[C@@]6(C)C[C@H](O)[C@H](O[C@@H]7O[C@H](CO)[C@@H](O)[C@H](O)[C@H]7O)[C@@](C)(CO)C6[C@H](O)C[C@@]5(C)[C@]3(C)CC4)OC[C@H](O)[C@@H]2O)[C@H](O)[C@H](O)[C@H]1O[C@@H]1OC[C@@H](O)[C@H](O[C@@H]2OC[C@](O)(CO)[C@H]2O)[C@H]1O (stereo not given in full), “cell shape (Z-score)” value -6.49. Against it:
- CON=C(C(=O)NC1C(=O)N2C(C(=O)O)=C(CSc3nc(=O)c(=O)[nH]n3C)CSC12)c1csc(N)n1 (stereo not given) — higher, -0.265
- Cc1oc(=O)oc1CN1CCN(c2cc3c(cc2F)c(=O)c(C(=O)O)c2n3C(C)S2)CC1 (stereo not given) — higher, -5.14
- CCN1CCN(c2cc3c(cc2F)c(=O)c(C(=O)O)cn3C2CC2)CC1 — higher, -0.0252
- CCn1cc(C(=O)O)c(=O)c2cc(F)c(N3CCN(C)CC3)cc21 — higher, -1.21
- C=CC(=O)Nc1cccc(Sc2nc(Nc3ccc(N4CCN(C)CC4)cc3)ncc2Cl)c1 — higher, 0.842
- CCCCCCCCC(=O)NCc1cc(OC)c(O)cc1I — higher, 0.93
- CCCn1c(=O)c(C)cn2nc(N)nc12 — higher, 3.53
- CCC(C)n1ncn(-c2ccc(N3CCN(c4ccc(OC[C@H]5CO[C@](Cn6cncn6)(c6ccc(Cl)cc6Cl)O5)cc4)CC3)cc2)c1=O (stereo not given in full) — higher, 0.541
- CC(C)N1C[C@@H](C)[C@H](CN(C)Cc2ccc(Oc3ccccc3)cc2)Oc2c(NC(=O)c3ccncc3)cccc2C1=O — higher, 2.27
- CC1OC(O[C@H]2CC[C@@]3(C)C(CC[C@]4(C)C3CC=C3C5CC(C)(C)CC[C@]5(C(=O)OC5OC(CO)C(OC6OC(CO)C(O)C(O)C6O)C(O)C5O)CC[C@]34C)C2(C)C)C(O)C(O)C1OC1OCC(O)(COC2OCC(O)C(OC3OCC(OC4OCC(O)(CO)C4O)C(O)C3O)C2O)C1O (stereo not given in full) — higher, 0.323
- CC1OC(OC2C(O)C(CO)OC(O[C@H]3CC[C@@]4(C)C(CC[C@]5(C)C4CC=C4C6CC(C)(C)CC[C@]6(C(=O)OC6OCC(OC7OCC(O)C(O)C7O)C(O)C6O)CC[C@]45C)C3(C)C)C2O)C(O)C(OC2OCC(O)(CO)C2O)C1O (stereo not given in full) — higher, -0.504
- CC1OC(OC2C(O[C@H]3OC[C@](O)(CO)[C@H]3O)COC(O[C@@H]3[C@@H](O)[C@@H](O)[C@H](OC4C(OC(=O)[C@]56CCC(C)(C)CC5C5=CCC7[C@@]8(C)C[C@H](O)[C@H](OC9OC(CO)C(O)C(O)C9O)[C@@](C)(CO)C8[C@H](O)C[C@@]7(C)[C@]5(C)CC6)OCC(O)C4O)O[C@H]3C)C2O)C(O)C(O)C1O (stereo not given in full) — higher, -5.84
- CC1OC(O[C@H]2[C@@H](O)C[C@@]3(C)C(CC[C@]4(C)C3CC=C3[C@@H]5CC(C)(C)CC[C@]5(C(=O)OC5OC(C)C(OC6OCC(OC7OCC(O)C(OC8OCC(O)C(O)C8O)C7O)C(O)C6O)C(O)C5O)CC[C@]34C)[C@]2(C)CO)C(O)C(OC2OC(CO)C(O)C(O)C2O)C1O (stereo not given in full) — higher, 0.13
- CC1OC(O[C@H]2[C@@H](O)C[C@@]3(C)C([C@H](O)C[C@]4(C)C3CC=C3[C@@H]5CC(C)(C)CC[C@]5(C(=O)OC5OC(C)C(OC6OCC(OC7OCC(O)C(OC8OCC(O)C(O)C8O)C7O)C(O)C6O)C(O)C5O)CC[C@]34C)[C@]2(C)CO)C(O)C(OC2OC(CO)C(O)C(O)C2O)C1O (stereo not given in full) — higher, 0.543
- C/C(=C\Cc1c(O[C@@H]2O[C@H](CO)[C@@H](O)[C@H](O)[C@H]2O)ccc2ccc(=O)oc12)CO — higher, 0.962 ± 0.97
- CCC1(c2ncc[nH]2)Cc2ccccc2O1 (stereo not given) — higher, 1.92
- N#CC(=C(N)Sc1ccc(N)cc1)c1ccccc1C(F)(F)F — higher, 4.79
- CC1CC(=O)C2C(O)(C1)CC(O)C13OC21C(=O)c1cccc(O)c1C3O (stereo not given) — higher, 3.39 ± 2.6
- C[C@H](CCC(=O)NCC(=O)O)[C@H]1CCC2C3C(C[C@H](O)[C@@]21C)[C@@]1(C)CC[C@@H](O)CC1C[C@H]3O (stereo not given in full) — higher, 1.5
- CC(=O)O[C@@H]1CC2C(C)(C)C(=O)C3OC3[C@]2(C)C2CC[C@@]3(C)[C@H](c4ccoc4)OC(=O)C4OC43[C@@]21C (stereo not given in full) — higher, -1.17
- CC1(CO)CC(O)CC2(C)C3=C(CCC12)C(=O)OC3 (stereo not given) — higher, -1.57
- COC(=O)C(CCCNC(=N)N)NC(=O)CCCc1c(-c2ccccc2)[nH]c2c(F)cc(F)cc12 (stereo not given) — higher, 6.11
- COCCCOc1ccnc(CS(=O)c2nc3ccccc3[nH]2)c1C (stereo not given) — higher, -6.29
- Cc1c(OCC(F)(F)F)ccnc1CS(=O)c1nc2ccccc2[nH]1 (stereo not given) — higher, 3.11
- COc1ccnc(CS(=O)c2nc3cc(OC(F)F)ccc3[nH]2)c1OC (stereo not given) — higher, -1.46
- COC1=CC(=O)CC(C)C12Oc1cc(OC)cc(O)c1C2=O (stereo not given) — higher, 1.27
- OCCOCCN1CCN(C2=Nc3ccccc3Sc3ccccc32)CC1 — higher, 2.19
- CNCCC(Oc1ccccc1OC)c1ccccc1 (stereo not given) — higher, 1.09
- CNCC[C@@H](Oc1ccccc1C)c1ccccc1 — higher, 0.617
- CNCCC(Oc1ccc(C(F)(F)F)cc1)c1ccccc1 (stereo not given) — higher, -4.88
- C/C=C(/C)C(=O)O[C@H]1C=C(C)C[C@H](OC(=O)c2ccc(O)cc2)C2[C@](O)(C(C)C)CC[C@@]21C (stereo not given in full) — higher, -3.37
- CCN(CC)CCOc1ccc2c(c1)C(=O)c1cc(OCCN(CC)CC)ccc1-2 — higher, 11.9
- N#Cc1nc2c(nc1C#N)-c1ccc(Cl)cc1C2=O — higher, 2.23
- O=C1c2ccccc2-c2nc3nonc3nc21 — higher, -6.25
- CC1(C)CC[C@]2(C(=O)O)CC[C@]3(C)C(=CCC4[C@@]5(C)CC[C@H](O[C@@H]6OC[C@H](O)[C@H](O)[C@H]6O)[C@@](C)(CO)C5CC[C@]43C)C2C1 (stereo not given in full) — higher, -2.37
- Cc1cc(NS(=O)(=O)c2ccc(N)cc2)no1 — lower, -8.11
- Cc1noc(NS(=O)(=O)c2ccc(N)cc2)c1C — higher, 2.76
- CNc1cc(NS(=O)(=O)c2ccc(N)cc2)nc(NC)n1 — higher, 3.31
- Cn1c(=O)c2c(n(C)c1=O)n(C)c(=O)n2C — higher, 0.458
- Cc1cc(Nc2nc(N[C@@H](C)c3ncc(F)cn3)ncc2Cl)n[nH]1 — higher, 7.45
- CCCCCCCCc1ccc(CCC(N)(CO)CO)cc1 — within error, -5.98 ± 2.9
- CCCCCCCCCCCCCCCCCCc1ccc(C(=O)C=CC(=O)O)cc1 — higher, 0.47
- CCCCCCCCc1ccc(-c2ccc(C(=O)O)cc2)cc1 — higher, 7.84
- COc1cc(/C=C/C(=O)O[C@H]2CC[C@]34CC35CC[C@]3(C)[C@@H](C(C)CCC=C(C)C)CC[C@@]3(C)C5CCC4C2(C)C)ccc1O (stereo not given in full) — higher, -1.25
